Screening results as filed in PubChem BioAssay.
A selection: hits, their analogues and other compounds. The true share with any hit is near 2.2%.
RTF Ca sens inh: cardiac RTF calcium sensitivity inhibitors, primary screen, biochemical, IANBD-TnC fluorescence, EC70 calcium. Troponin I, cardiac muscle (Homo sapiens) + Troponin T, cardiac muscle (Homo sapiens) + …. IANBD-labeled cardiac RTF, Ca2+ fluorescence. inhibition, % at 7.15 µM. actives 0.12% (n = 340,000). AID 493244, 2011;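 active = inhibition above the mean inhibition of all tested compounds plus 3 SD, cut at about 17% in these data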;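 also: assay run at fixed EC70 calcium of 1.6 mM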
RTF Ca sens act: cardiac RTF calcium sensitivity activators, primary screen, biochemical, IANBD-TnC fluorescence, EC20 calcium; IANBD-labeled TnC RTF fluorescence at EC20 calcium; 0% EC20 calcium, 100% full calcium; activation, % at 7.2 µM; actives 0.24% (n = 340,000); AID 493008, 2010;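 active = activation above the mean over all tested compounds plus 3 SD, cut at about 30% in these data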;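 also: rise in fluorescence read as greater calcium sensitivity of cardiac thin filaments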
CRFBP-R2 agonist: agonists of CRF-BP/CRF-R2 complex, primary screen, cell-based, HEK293, calcium dye fluorescence, uHTS | CRF-binding protein / CRF receptor 2 complex (human) | calcium dye fluorescence (FLIPR); percent of saturating CRF peptide response | activation, % at 13.2 µM | actives 0.46% (n = 350,000) | AID 588473, 2011;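 active = activation of at least 50%, plus an integration ratio under a set limit after plate pattern correction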;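 also: plate controls were neutral control wells without compound for no effect and CRF at EC100 for full effect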
CRFBP-R2 block: antagonists of CRF-BP/CRF-R2 complex, primary screen, cell-based, HEK293, calcium dye fluorescence, uHTS | CRF-induced calcium fluorescence | inhibition, % at 11.8 µM | actives 0.59% (n = 350,000) | AID 588475, 2011;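 active = inhibition of the ligand-induced calcium signal above about 50% at the single tested concentration, limit read from the data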
Myeloid diff 2: induction of myeloid progenitor differentiation, primary screen, cell-based, flow cytometry, MLPCN library. ER-HoxA9 myeloid progenitors, lysozyme-GFP differentiation. calls only at 10 µM. actives 1% (n = 360,000). AID 624256, 2012;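 active = normalized GFP-positive differentiation at or above the plate's own cutoff, the solvent-only control mean plus 3 SD; inconclusive = no clear call, values can overlap the other calls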;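 also: cells exposed to compound for four days before flow analysis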
RTF inh confirm: cardiac RTF calcium sensitivity inhibitors, confirmation, biochemical, fluorescence readout. shares compounds with RTF Ca sens inh. reconstituted cardiac thin filaments. inhibition, % at 7.15 µM. actives 8% (n = 360); in the data active = inhibition above about 18%
* = called active by the depositor; i = inactive; ? = inconclusive; . = not tested or not shown.

SMILES	RTF Ca sens inh	RTF Ca sens act	CRFBP-R2 agonist	CRFBP-R2 block	Myeloid diff 2	RTF inh confirm
O=[N+]([O-])c1nn(-c2ccc3c(c2)OCCO3)n(O)c1=NCCC1=CCCCC1	18*	-2	-1	2	i	2
COCCNc1oc(/C=C/c2ccccc2OC)nc1S(=O)(=O)c1ccccc1	18*	0	-4	28	i	8
O=C(/C=C/c1cccs1)NNC(=O)c1ccccc1	1	2	-1	8	i	.
CC1(C)OC(C)(C)/C(=C/Nc2ccc(O)cc2)C1=O	190*	-8	0	2	i	-2
COc1ccc(Cl)cc1NC(=O)C1CCCN(c2ncnc3c2nc2n3CCCCC2)C1 (stereo not drawn)	-7	-2	-1	21	i	.
Cc1ccc(C(=O)N2CCN(c3ccc(NC(=O)Cc4ccccc4)cc3)CC2)cc1	18*	3	-7	-11	i	-5
CCOC(=O)C1=C(C)N(Cc2ccc(C(=O)O)cc2)C(=O)NC1c1ccc([N+](=O)[O-])cc1 (stereo not drawn)	18*	6	-1	0	i	-2
O=C(CN1C(=O)C(=O)N(C2CCCC2)C1=O)Nc1cc(Cl)ccc1[N+](=O)[O-]	-1	0	-1	10	i	.
O=S(=O)(O)c1cc(O)c2ccc(Nc3ccccc3)cc2c1	33*	-13	-6	0	i	10
CC(C)N1C(=O)S/C(=C\c2ccc(-c3ccc(Cl)c(C(=O)O)c3)o2)C1=O	5	1	1	0	i	.
CC1CCCCN1C(=O)Cn1cnc2cc([N+](=O)[O-])ccc2c1=O (stereo not drawn)	18*	-2	-1	-8	i	-5
Cc1ccc(S(=O)(=O)NCC(=O)OCC(=O)NCc2cccs2)cc1	-14	9	-2	10	i	.
Cn1c(=O)oc2cc(S(=O)(=O)N3CCC(C(=O)N4CCN(c5ccccc5)CC4)CC3)ccc21	-8	-2	0	35	i	.
Cc1ccc(CSc2nnc(SCC(=O)N/N=C/C=C/c3ccccc3[N+](=O)[O-])s2)cc1	21*	8	-2	4	i	-5
CCC(C)C(NC(=O)C1CCC(C)CC1)C(=O)NC(CCSC)C(=O)OC (stereo not drawn)	18*	1	-5	17	i	-6
CN=c1scc(-c2cccs2)n1/N=C/c1ccccc1O	17*	-5	8	22	i	-7
O=C(C1CCCN(S(=O)(=O)c2cccc3nsnc23)C1)N1CCCCCC1 (stereo not drawn)	17*	2	-2	1	i	2
CCOC(=O)C(C#N)=CN1CCNc2ccccc21	-12	-1	-2	12	i	.
CCCS(=O)(=O)N1CCC(C(=O)NCCCN2CCCC2=O)CC1	19*	-14	1	1	i	0
COc1ccc(-c2c[n+](CC(=O)c3ccccc3)c3n2CCCCC3)cc1	7	5	0	-4	i	.
OCCCCNCc1ccc(OCc2ccc(Cl)cc2)cc1	17*	-16	1	-9	i	-1
N#Cc1cc2c(nc1SCc1ccccc1)CCCC2=O	20*	1	3	-3	i	0
Cn1nc(N)c2c(-c3ccccc3)c(C#N)c(N)nc21	17*	0	1	-18	i	-4
Nc1ccc2nc(-c3cccnc3)[nH]c2c1	-16	0	-2	9	i	.
Cc1nn(Cc2nnc(SCC(=O)Nc3ccc(Cl)cc3)n2C)c(C)c1[N+](=O)[O-]	.	.	10	-15	i	.
CSc1ccc(/C=N/Nc2cccc(C(=O)O)c2)cc1	26*	-14	2	5	i	5
O=C(Nc1ccc2nc(-c3ccco3)c(-c3ccco3)nc2c1)NC1CC1	24*	-24	4	-8	i	19*
